An excerpt weighted towards active compounds, which were near 11% of everything screened.
Pf growth 48h: Primary qHTS for delayed death inhibitors of the malarial parasite plastid, 48 hour incubation | P. falciparum luciferase growth in erythrocytes, 48 h | Potency, µM (series often up to 28.7 µM), without a hit: at the highest dose activity change, negative = inhibition, usual class: inhibitors | 5.9% of 310,000 active
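Compounds are pin-transferred into medium, infected erythrocytes (2% hematocrit, 0.1% parasitemia final) are added, and plates sit one parasite generation at 37 C in 5% CO2. Detection reagent is then added and luminescence measured.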
HCV inhibitor: qHTS Assay for Inhibitors of Hepatitis C Virus (HCV); AID 651820, 2012; 3.4% of 340,000 active; Potency, µM (highest dose often 41.8 µM), without a hit: top-dose activity change, negative = inhibition, actives largely listed as inhibitors; Huh7.5.1 HCVcc-Cre infection, luciferase reporter, 44 h
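Cells (1,000/well) were plated 4 h before compound, then infected with HCVcc-Cre virus (~0.5 moi). After 44 h further culture, infection was read as luciferase luminescence following a 15 min substrate incubation at room temperature.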
Pf growth 96h: Primary qHTS for delayed death inhibitors of the malarial parasite plastid, 96 hour incubation; Potency, µM (titrated, usually from 28.7 µM), for inactives: at the top dose activity change, negative = inhibition, actives largely listed as inhibitors; P. falciparum luciferase reporter growth, 96 h; AID 504834, 2011; 6.9% of 320,000 active
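Delayed-death screen, second-generation endpoint: infected erythrocytes, 2% hematocrit, 0.05% parasitemia final; 96 hours at 37 C, 5% CO2; luciferase detection reagent; luminescence decrease equals reduced growth.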
AMA1 RON2 block: qHTS for Inhibitors of AMA1-RON; Towards Development of Antimalarial Drug Lead: Primary Screen; 0.2% of 360,000 active; AlphaScreen AMA1-biotinylated RON2 peptide binding; AID 720542, 2013; Plasmodium falciparum AMA1 (3D7) - RON2 peptide interaction; Potency, µM (top dose mostly 58.2 µM), without a hit: at the top dose activity change, negative = inhibition, hits mostly inhibitors;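 further: 0% = vehicle wells and -100% = peptide control; nearly all actives have a fitted effect of over 45% in size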
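AMA1 (3D7) with his tag at 25 nM final met compounds first, then biotinylated RON2 peptide at 25 nM; detection used donor plus acceptor beads, 10 µg/mL apiece, read by AlphaScreen after 30 min at room temperature.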
AmpC inh no detg: qHTS Inhibitors of AmpC Beta-Lactamase (assay without detergent) | P00811 | 0.52% of 330,000 active | AmpC nitrocefin hydrolysis, absorbance 480 nm, 0.0001% Triton | Potency, µM (top dose mostly 57.1 µM), inactives show at the highest dose activity change, negative = inhibition, usual class: inhibitors;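 further: plate controls were no compound for no effect and no enzyme for full effect; nearly all actives have a fitted effect of over 20% in size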
Target sequence (P00811 whole entry, looked up): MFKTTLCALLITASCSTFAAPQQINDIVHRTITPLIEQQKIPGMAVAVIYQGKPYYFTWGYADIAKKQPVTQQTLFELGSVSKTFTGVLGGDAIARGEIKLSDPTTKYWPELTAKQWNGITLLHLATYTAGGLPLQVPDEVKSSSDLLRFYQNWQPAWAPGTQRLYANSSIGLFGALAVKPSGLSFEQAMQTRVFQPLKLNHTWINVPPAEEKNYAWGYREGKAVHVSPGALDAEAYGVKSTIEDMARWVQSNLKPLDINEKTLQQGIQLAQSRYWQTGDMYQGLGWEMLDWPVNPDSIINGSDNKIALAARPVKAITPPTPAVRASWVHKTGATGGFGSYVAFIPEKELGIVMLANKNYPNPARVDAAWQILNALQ
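20 mM phosphate pH 7.0 + 0.01% (detergent screen) or 0.0001% Triton X-100; 5.3 nM AmpC reagent; cpd preinc 15 min RT; nitrocefin (800 uM stock) to start; A480 q20 s × 4 min; Activity was normalised to no-enzyme and no-compound control wells.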
AmpC inh detg: qHTS Inhibitors of AmpC Beta-Lactamase (assay with detergent). AmpC hydrolysis of nitrocefin, absorbance 480 nm, 0.01% Triton. Potency, µM (series often up to 114 µM), for the others: top-dose activity change, negative = inhibition, hits mostly inhibitors. 0.041% of 370,000 active. AID 485294, 2010;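 further: 0% = no-compound wells and -100% = no-enzyme wells; nearly all actives have a fitted effect of over 25% in size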
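20 mM phosphate pH 7.0 + 0.01% (detergent screen) or 0.0001% Triton X-100; 5.3 nM AmpC reagent; cpd preinc 15 min RT; nitrocefin (800 uM stock) to start; A480 q20 s × 4 min; Activity was normalised to no-enzyme and no-compound control wells.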
* = called active by the depositor; ? = inconclusive; · = no result given; [ ] = another dose, or the depositor's remark. The call rests on the fitted dose curve; in most records, active means well fitted curve in the direction sought with a large enough effect; inconclusive means small, poorly fitted or top-dose-only effect, or another doubt; inactive means no such curve, though single readings can be large; an effect the other way counts as inactive or inconclusive. Unless noted, on the % scale 0 is the no-effect control and ±100 the full control effect; potency means the concentration at half of the fitted maximal effect.

SMILES	Pf growth 48h	HCV inhibitor	Pf growth 96h	AMA1 RON2 block	AmpC inh no detg	AmpC inh detg
O=C1CC(c2ccco2)CC(O)=C1C=Nc1cc(Cl)ccc1Cl (configuration not stated)	1%	12%	31%	-1%	-30%	?
CCOC(=O)c1[nH]c2ccccc2c1NC(=O)c1ccc(S(=O)(=O)N2CCCCC2)cc1	?	-16%	9.3µM*	-5%	13%	-15%
CCCCC(=O)N1CCc2cc(OC)c(OC)cc2C1COc1ccc(OC)cc1 (configuration not stated)	·	·	·	·	·	2%
CCCC(C(=O)NC1CCCC1)N(C(=O)c1snc(C(N)=O)c1N)c1ccc(OCC)cc1 (configuration not stated)	?	?	8%	-11%	-25%	-5%
Cc1ccc(N(CC(=O)N2CCN(c3ccccc3F)CC2)S(=O)(=O)c2c(C)noc2C)cc1	?	7%	9.3µM*	-1%	5%	4%
O=C(C1CCN(Cc2ccc(Cl)cc2)CC1)N1CCN(C(c2ccccc2)c2ccccc2)CC1	?	?	37%	?	187%	-4%
CN(C)c1nc(SCc2ccccc2)nc(N2CCOCC2)n1	?	?	3%	8%	61%	-15%
COc1cccc(CNC(=O)CC(c2ccc(F)cc2)N2Cc3ccccc3C2=O)c1 (configuration not stated)	·	·	·	·	·	17%
OCC1(CCCc2ccccc2)CCN(Cc2ccc(F)cc2)CC1	-19%	4%	-23%	11%	24%	-4%
COc1ccc(CCNC(=O)Cn2cc(C(F)(F)F)cc(Cl)c2=O)cc1OC	6.6µM*	0%	?	-1%	2%	-7%
CCCN(C(=O)Cn1ncc2c(=O)oc3ccccc3c21)c1cccc(C)c1	9%	-12%	0%	-8%	·	-2%
CC(OC(=O)c1ccc2c(c1)OCO2)C(=O)NC1CCCCC1C (configuration not stated)	-7%	?	5%	2%	-3%	0%
COc1ccc(O)cc1	-7%	0.79µM*	?	2%	-17%	·
CN(C(=O)Cn1c(=O)n(Cc2ccc(C(=O)NCc3ccc4c(c3)OCO4)cc2)c(=O)c2ccccc21)c1ccccc1	·	·	·	·	·	22%
C=CCn1c(SCC(=O)N2CCCC2)nc2c([nH]c3ccccc32)c1=O	-14%	0%	21%	11%	-20%	-7%
C=C(C)COc1ccc(-c2n[nH]c(C)c2-c2ccc(OC)cc2)c(O)c1	?	?	3.7µM*	-4%	-28%	-11%
Cc1ccc(N(CC(=O)N/N=C/c2ccc(OC3CSC3)cc2)S(=O)(=O)c2ccccc2)c(C)c1	?	?	12µM*	-21%	-27%	0%
COc1ccc(-c2csc(NC(=O)c3ccc(S(=O)(=O)N4CCc5ccccc5C4)cc3)n2)c(OC)c1	-8%	?	?	-7%	-49%	4%
CCCCC(O)(c1ccc(CC)cc1)C(CN1CCOCC1)c1ccccc1 (configuration not stated)	1.9µM*	?	-7%	-8%	178%	1%
CCNC(=S)N/N=C/c1ccc(OCCOc2ccccc2C)cc1	1%	-4%	15%	1%	-30%	1%
COc1ccc(OC)c(NC(=O)CCN2CC(C)OC(C)C2)c1 (configuration not stated)	-12%	-8%	1.9µM*	5%	-4%	-14%
COc1ccc(-c2c3c(nc4sc5c(=O)[nH]c(C)nc5c24)CCC3)cc1	-12%	4%	?	12%	-4%	?
CN(C(=O)CSc1cn(CC(=O)N2CCCC2)c2ccccc12)c1ccccc1	·	·	·	·	·	7%
CCCc1cc(=O)oc2cc(C)cc(OC(C)C(=O)NCc3ccncc3)c12 (configuration not stated)	3.3µM*	?	2.9µM*	-8%	86%	-10%
Cc1ccc(NC(=O)c2ccc(NC(=O)c3ccccc3)cc2)cc1C	25%	·	1.2µM*	10%	-22%	3%
SMILES	Pf growth 48h	HCV inhibitor	Pf growth 96h	AMA1 RON2 block	AmpC inh no detg	AmpC inh detg
COc1ccc(N2CCC(CNC(=O)Nc3cccc(OC)c3)C2)cc1 (configuration not stated)	·	·	-27%	?	13µM*	2%
CCCCNCCOCCOc1ccccc1-c1ccccc1	10µM*	?	?	-21%	19%	-14%
O=C(C1CCCN(S(=O)(=O)c2ccc(Br)s2)C1)N1CCN(c2ccc(F)cc2)CC1 (configuration not stated)	·	·	·	·	·	20%
C#CCOCCOCCOCCNc1nc(N2CCN(C(=O)CCCCCCCCCCNC(=O)[C@H]([C@@H](C)CC)n3cc(CCCCCN)nn3)CC2)nc(N2CCN(C(=O)CCCCCCCCCCNC(=O)[C@H]([C@@H](C)CC)n3cc(CCCCN=C(N)N)nn3)CC2)n1	?	?	2.9µM*	·	307%	11%
COc1ccccc1N(Cc1ccccc1)S(=O)(=O)c1cccc(C(=O)Nc2cccc(C)n2)c1	9.3µM*	10µM*	?	24%	-19%	?
Cc1c(-c2ccccc2)cnc2c(C)cccc12	·	11µM*	·	4%	·	·
O=C(Nc1cccc(C(=O)NC2CCCCC2)c1)c1ccccc1	13%	-29%	18%	-7%	-35%	-2%
CCOC(=O)c1cnc2c(c(C)nn2C)c1Oc1ccc(Cl)cc1	?	-30%	1.5µM*	16%	137%	5%
CCN(CC)C(=O)c1ccc(Nc2nnc(-c3ccc(C)c(S(=O)(=O)NC)c3)c3ccccc23)cc1	·	·	·	·	·	2%
COC(=O)C1(C)NC(c2ccc(O)cc2)C2C(=O)N(c3ccc(C)cc3)C(=O)C21 (configuration not stated)	30%	9%	4.7µM*	15%	-12%	3%
CCOC(=O)c1c(NC(=O)C2COc3ccccc3O2)sc(C)c1C (configuration not stated)	5.9µM*	8%	7%	-14%	-30%	-6%

Assay outcomes as filed in PubChem.
